Data on 14 compounds can be found in PubChem BioAssay AID1645875 (National Center for Advancing Translational Sciences (NCATS), 2021).

SMILES strings stand for the structures. Results filed as inconclusive are left out. The source made the active and inactive calls. The call rests on the fitted dose curve; in most records, active means well fitted inhibition curve with a large enough effect; inconclusive means small, poorly fitted or top-dose-only effect; inactive means no such curve, though single readings can be large or run the other way.

The target of this test is N-terminal Xaa-Pro-Lys N-methyltransferase 1 (Homo sapiens) (UniProt Q9BV86). The test can be described thus: Orthogonal qHTS for Inhibitors of N-terminal methyltransferase 1 (NTMT1): ThioGlo Assay. Particulars: NTMT1 SAHH-coupled ThioGlo fluorescence, 30 min; series mostly up to 84.5 µM. The essentials: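 125 nM NTMT1 pre-incubated 1 min at room temperature with titrated compounds, then 100 uM SAM, 10 uM SAHH and 15 uM ThioGlo3 (final) added. Fluorescence (ex 340/em 450 nm) read before and after 30 min in the dark, normalized to the initial background.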
N-terminal Xaa-Pro-Lys N-methyltransferase 1 (Homo sapiens), sequence (Q9BV86 whole entry, looked up): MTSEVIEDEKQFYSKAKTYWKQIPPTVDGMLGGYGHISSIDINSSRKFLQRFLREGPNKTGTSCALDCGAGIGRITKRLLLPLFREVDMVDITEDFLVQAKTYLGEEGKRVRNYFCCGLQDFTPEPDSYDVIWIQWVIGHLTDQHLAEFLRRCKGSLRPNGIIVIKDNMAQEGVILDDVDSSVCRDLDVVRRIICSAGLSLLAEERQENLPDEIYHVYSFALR
In the case of `CC[N+](CC)(CC)CCOc1cccc(OCC[N+](CC)(CC)CC)c1OCC[N+](CC)(CC)CC`, the Potency is 0.614 µM (active).

In the case of `COc1cccc(C(=O)NCCNc2nc3cc(C)cc(C)c3cc2C#N)c1`, the Potency was 44.1 µM (active).

Consider `COc1cc2c(NC3CCN(C(C)C)CC3)nc(N3CCCN(c4ccccc4)CC3)nc2cc1OCCCN1CCCC1`, for which the Potency is 55.5 µM (active).

`COc1ccc(-c2nnc3n2N=C(c2c(OC)cccc2OC)CS3)cc1OC`: the Potency result was “inactive”.

Take `Fc1cc(Nc2nc(-c3ccncc3)nc3ccccc23)ccc1N1CCNCC1`: the Potency was 21.8 µM (active).

Consider `Cc1cccc(NC(=O)c2c(NC(=O)c3ccccc3)sc3c2CCCC3)c1`, for which the Potency entry was “inactive”.

Consider `COc1ccc(C2CC(=O)N3CN(C4CCCCC4)CSC3=C2C#N)cc1` (centres undefined), for which the Potency was 6.89 µM (active).

As to `Cc1cc2c(C(C)C)c(O)c(O)c(C=O)c2c(O)c1-c1c(C)cc2c(C(C)C)c(O)c(O)c(C=O)c2c1O`, the Potency is 38.8 µM (active).

Take `COc1cc(CCc2ccc(OCC=C(C)C)cc2)cc(OC)c1OC`: the Potency entry is “inactive”.

Regarding `CN(C)c1ccc(Nc2nc(N)n(C(=O)c3c(F)cccc3F)n2)cc1`, the Potency was 4.94 µM (active).

On to `COc1cc2nc(N3CCN(C(=O)c4ccco4)C4CCCCC43)nc(N)c2cc1OC` (centres undefined), for which the Potency is 55.5 µM (active).

As to `COc1c(C(C)C)c(O)c(O)c2c1C(OC)[C@H]1OC(=O)[C@@]23CCCC(C)(C)[C@H]13` (some centres undefined), the Potency is 6.1 µM (active).

Take `CC[C@@H](c1ccc(F)c(F)c1)n1c(C(=O)OC)c(-c2ccno2)[nH]c1=S`: the Potency was 6.98 µM (active).

Turning to `COc1cc2c(NC3CCN(CC4CCCCC4)CC3)nc(N3CCCN(C)CC3)nc2cc1OCCCN1CCCCC1`, the Potency was 43.5 µM (active).
